Bioassay records: PubChem, National Center for Advancing Translational Sciences (NCATS)
Cycloheximide cs: counter-screen for Shiga toxin inhibitors: cycloheximide protein synthesis inhibition | cell reporter, cycloheximide protein synthesis inhibition counterscreen | AID 2314 | actives 12% (n = 300,000) | max response, %; in the data active = max response mostly above about 13%, no sharp cut-off; inactive = mostly below about 14%; also: read at 38.3 µM for the half of the compounds with a filed dose; 0% is about no effect
Sm TGR inh: S. mansoni TGR enzyme inhibition. AID 485364. purified TGR, DTNB reduction, TNB absorbance 405 nm. Potency, µM (top dose mostly 114 µM), without a hit: top-dose activity change, negative = inhibition, actives largely listed as inhibitors. Q962Y6. actives 3% (n = 360,000); active = well fitted inhibition curve with a large enough effect; inconclusive = small, poorly fitted or top-dose-only effect; inactive = no such curve, though single readings can be large or run the other way; also: potency is read from the fitted curve at half-maximal effect; % is scaled to controls: 0 for no effect and ±100 for the full control effect; nearly all actives have a fitted effect of over 60% in size
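First, TGR (20 nM dispensed) and NADPH were mixed with compound. Second, a 15 min room-temperature incubation followed. Third, further NADPH and then DTNB were added to start the reaction. Finally, TNB absorbance was monitored kinetically.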
FMDV antiviral: blocks foot and mouth disease virus; Potency, µM (highest dose often 57.9 µM), for inactives: top-dose activity change, negative = inhibition, actives largely listed as inhibitors; AID 1159524; actives 1.2% (n = 410,000); FMDV antiviral cell-based qHTS; calls by dose curve; tested in HEK293T cells; also: read-out not given here; potency is read from the fitted curve at half-maximal effect; % is scaled to controls: 0 for no effect and ±100 for the full control effect; nearly all actives have a fitted effect of over 45% in size
Shiga toxin inh: blocks Shiga toxin action in Vero cells; Vero cells, Shiga toxin protein synthesis inhibition reporter; AID 2315; actives 9.2% (n = 290,000); inhibition, % at 38.7 µM; in the data active = inhibition mostly above about 28%, no sharp cut-off; inactive = mostly below about 43%; also: 0% is about no effect
* marks the source's active call; other numbers are inactive results; u = inconclusive; x = not tested or not shown; [ ] = another dose, or the depositor's remark. Most compounds without a hit are left out; they make up all but 12% or so of the library.

SMILES | Cycloheximide cs | Sm TGR inh | FMDV antiviral | Shiga toxin inh
Cc1ccc(CSc2cn(CC(=O)N3CCCC3)c3ccccc23)cc1 | x | 3% | 21% | x
C#CCOc1ccc(C(=O)N(C)c2ccccc2I)cc1 | 20 | x | x | 15
CC(C)OC(=O)c1c(NC(=O)C2c3ccccc3Oc3ccccc32)sc2c1CCCC2 | x | 7% | -1% | x
CC(C)c1onc(C(=O)NCCc2ccccc2)c1[N+](=O)[O-] | 53* | 45µM* | 25% | 82*
CCC1CN(C(=O)N2CCC(C(=O)NCCc3ccc(OC)cc3OC)CC2)c2cc(C)ccc2O1 (stereo not given) | x | -6% | 28µM* | x
O=C(C1=NN[C@@H]2C(=O)N(c3cccc(F)c3)C(=O)[C@H]12)c1ccc2ccccc2n1 | -3 | u | -2% | 13
COc1cccc(C2=CC(c3cccc(OC)c3OC(F)F)n3nnnc3N2)c1 (stereo not given) | 17* | -6% | -14% | 8
COc1ccc(-c2c(C)nn3c4c(cnc23)C(=O)CC(c2ccc(C)cc2)C4)cc1 (stereo not given) | x | 0% | 0% | x
CC(=O)N(C)Cc1ccc(C(=O)CCl)cc1 | 26* | 11µM* | u | 42
Cc1ccc(OCC(=O)Nc2nc(-c3ccccn3)cs2)c(C)c1 | x | -24% | 23% | x
CCC(CC)C(=O)Nc1ccc(C(=O)c2ccccc2)cc1 | 18* | 6% | 57% | 50*
CC(C)CC(=O)Nc1ccc(C(=O)OCc2cc(=O)n3nc(C(C)C)sc3n2)cc1 | x | -4% | u | x
CCOc1ccc2nc(NC(=O)C3=NNC(=O)CC3)sc2c1 | 17* | -32% | 31% | 69
O=C(CNC(=S)NC(=O)c1ccc(F)cc1)c1ccccc1 | 6 | -2% | 29% | 10
CCOC(=O)c1c(S(=O)(=O)NCC(=O)Nc2cc(C)ccc2C)c(C)n(C)c1C | -3 | -18% | 3% | 14
COCCNc1nc2cc(-c3ccc(F)cc3)sc2c(=O)n1C | x | x | -4% | x
Cc1ccc(C(c2sc3nc(-c4ccco4)nn3c2O)N2CCOCC2)cc1 (stereo not given) | x | 9% | -2% | x
Cc1ccc(CSc2nc3ccc(NC(=O)C(C)C)cc3s2)cc1 | x | 1% | 1% | x
CC(C)C(=O)Nc1cccc(NC(=S)NC(=O)c2cccs2)c1 | 33* | u | 32% | 75*
COc1ccc(NC(=O)c2sc3nc[nH]c(=O)c3c2C)cc1OC | x | 24% | -18% | x
CC1=C(C(=O)Nc2ccccc2)C(c2ccc[nH]2)n2ncnc2N1 (stereo not given) | x | 28µM* | 0% | x
O=C(N/N=C/c1cccc(F)c1)c1cc(-c2ccco2)nc2ccccc12 | 71* | u | 18% | 86*
COc1ccc(-c2nn(-c3ccccc3)cc2/C=N/Nc2ccc3ccccc3n2)cc1OC | 34* | 6% | u | 80*
Cc1ccc(S(=O)(=O)N(CC(O)Cn2c3ccccc3c3ccccc32)c2cccc(C(=O)NCCO)c2)cc1 (stereo not given) | x | 4% | u | x
CC(C)c1ccc(NC(=O)C(c2ccccc2)N2CCN(C(=O)c3ccco3)CC2)cc1 (stereo not given) | 55* | -9% | 38% | 125*
SMILES | Cycloheximide cs | Sm TGR inh | FMDV antiviral | Shiga toxin inh
CCN(CC)S(=O)(=O)c1cccc(C(=O)Nc2nc3cc4c(cc3s2)OCCO4)c1 | 9 | 15%[11.4 µM] | 13µM* | 19
COc1cccc(C(Nc2ccccn2)c2oc(CO)cc(=O)c2O)c1 (stereo not given) | -7 | 3.2µM* | -16% | -2
O=C(Cn1nnc2c(cnn2-c2ccc(F)cc2)c1=O)OC1CCCCC1 | 28* | 1% | -12% | 64
COc1cccc(OCc2cc(C(=O)N3CCN(c4ccccc4O)CC3)no2)c1 | 50* | -5% | 9% | 107*
Cc1[nH]n(-c2ncc(-c3ccccc3)s2)c(=O)c1C(c1ccc(Br)cc1)C(C#N)C#N (stereo not given) | 14 | u | 28µM* | 41
CC(=O)NCCC(=O)N1CCc2c([nH]c3ccccc23)C1c1cccc(C)c1 (stereo not given) | 19* | -5%[57.1 µM] | 44% | 38
CCN(CC)c1ccc(/C=N/NC(=O)c2cc3ccccc3[nH]2)cc1 | 20* | 0% | 22% | 28
CN(C)c1ccc(/C=C(\C#N)c2nc(-c3ccc(Cl)c(Cl)c3)cs2)cc1 | x | 2% | -6% | x
COc1ccc(N/C=C\C(=O)c2ccc3c(c2)OCO3)cc1 | 63* | 1% | 17% | 88*
Cn1ccnc1SCC(=O)Nc1cccc(C#N)c1 | x | x | 9% | x
CN1CCN(c2ncc3nc(-c4cc(F)cc(F)c4)c(=O)n(-c4ccccc4)c3n2)CC1 | x | x | -16% | x
C/C(=N\OCc1nc2ccccc2c(=O)n1/N=C/c1cc(C)cc([N+](=O)[O-])c1O)c1ccccc1 | 21* | -35% | -20% | 27
Fc1cccc(Cl)c1CSC1=NCCS1 | 35* | 6% | 20% | 62*
Cc1cccc2sc(N(Cc3cccnc3)C(=O)Cc3ccccc3)nc12 | x | 1% | 16% | x
Cn1c(=O)n(-c2ccc3c(c2)OCO3)c2nc(-c3ccc(Cl)cc3)nc(C(N)=O)c21 | x | -2% | -8% | x
O=C(CCN1C(=O)S/C(=C\c2ccccc2)C1=O)N1CCOCC1 | x | x | 10% | x
O=C(NC12CC3CC(CC(C3)C1)C2)c1ccc(-c2ccc(Cl)cc2)o1 | 85* | -9% | 4% | 129*
O=C1/C(=C/c2ccc(O)c(O)c2)Oc2cc(O)ccc21 | -2 | u | 55% | 6
COc1ccc(S(=O)(=O)Nc2ccc3c(c2)N(C(C)=O)CCC3)cc1F | x | 1% | 10µM* | x
CCc1ccc(N(C(=O)c2snc(C(N)=O)c2N)C(C(=O)NCC2CCCO2)c2cccs2)cc1 (stereo not given) | 37* | 3% | 10% | 57
CC(C)C(=O)N1c2nc(-c3ccco3)nn2C2(CCCCC2)[C@@H]2CCCC[C@@H]21 | x | -19% | -8% | x
Cc1nc2cc(OCc3cc(C(=O)NC(C)c4cn(C)nc4C)no3)ccc2s1 (stereo not given) | 14 | -13% | -21% | 1
O=C(O)c1cccnc1Nc1ccc(Cl)cc1 | 27* | 1% | 18% | 101*
CC(=O)NC(=S)Nc1ccc2oc(-c3cc(F)c(F)cc3Cl)nc2c1 | 24* | x | 72% | 53
CCS(=O)(=O)c1nc(S(=O)(=O)c2ccc(C)cc2)c(NCc2ccccc2Cl)s1 | x | 4% | 15% | x
SMILES | Cycloheximide cs | Sm TGR inh | FMDV antiviral | Shiga toxin inh
COc1cc(/C=N/n2c(-c3ccc4c(c3)NC(=O)CO4)csc2=Nc2cccc(C)c2)ccc1O | 33* | -12% | u | 38*
CCc1c(C)nc2cc(-c3ccccc3)[nH]n2c1=O | 34* | -15% | -5% | 35*
O=C(/C=C\Nc1ccc2c(c1)OCO2)c1ccc2c(c1)OCO2 | 29* | x | -38% | 95*
Cc1cc(N2C(=O)CC(N3CCN(C(c4ccccc4)c4ccccc4)CC3)C2=O)no1 (stereo not given) | -5 | 45µM* | -20% | -11
CC(C)c1ccc(N(C(=O)c2csnn2)C(C(=O)NC(C)(C)C)c2ccncc2)cc1 (stereo not given) | 35* | -21% | x | 33
COc1cccc(CSc2nc3n(n2)C(CC(C)C)C(C(=O)Nc2ccccc2OC)=C(C)N3)c1 (stereo not given) | x | -7% | -26% | x
CCOc1cc(CNC(=O)NC2COc3ccc(OC)cc3C2)cc(OCC)c1OCC (stereo not given) | x | 3% | -10% | x
CCOc1ccc(CCNC(=O)c2ccc(C)c(-n3cnc4cccnc43)c2)cc1 | x | -2% | -19% | x
CCc1cccc(-n2nnc(-c3nc(-c4ccccc4Cl)no3)c2N)c1 | x | 3% | 6% | x
Cc1ccc2onc(CC(=O)Nc3cc(F)ccc3F)c2c1 | x | -1% | 16% | x
COC(=O)c1ccc(NC(=O)c2cc(=O)c3ccc(C)cc3o2)cc1 | x | -8% | -1% | x
COCCNC(=O)c1c[nH]c2ccc(S(=O)(=O)Nc3ccc(F)cc3F)cc2c1=O | 15* | -1% | 12% | -10
O=C(Nc1ccc(S(=O)(=O)Nc2ccccc2)cc1)C1COc2ccccc2O1 (stereo not given) | 2 | 7% | x | 12
